Results published in PubChem BioAssay (NCI).
This is part of a sample that, as a whole, favours compounds with a hit. Of some 83,000 tested, about 20% had one in any assay.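 A percent growth of 40 corresponds to 60% growth inhibition; 0 means no net growth; -100 means all cells died. Active threshold: below 10.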 Values without a mark were called inactive. The source made the active and inactive calls.

Experiments:
Test in all cases: NCI-60 one-dose screen, 48 h (100 = growth as untreated, 0 = no growth, -100 = all killed)
Conditions in all cases: 10 µM unless noted
NCI-H23 lung = test system: NCI-H23 lung
NCI-H226 lung = test system: NCI-H226 lung
NCI-H322M lung = test system: NCI-H322M lung
HOP-62 NSCLC = test system: HOP-62 NSCLC
NCI-H460 lung = test system: NCI-H460 lung
HOP-92 NSCLC = test system: HOP-92 NSCLC
NCI-H522 lung = test system: NCI-H522 lung
A549/ATCC NSCLC = test system: A549/ATCC NSCLC
786-0 renal = test system: 786-0 renal
COLO 205 colon = test system: COLO 205 colon
DU-145 prostate = test system: DU-145 prostate
K-562 leukemia = test system: K-562 leukemia
MALME-3M melanoma = test system: MALME-3M melanoma
MDA-MB-231 breast = test system: MDA-MB-231 breast
RXF 393 renal = test system: RXF 393 renal
SF-268 CNS = test system: SF-268 CNS
SF-295 CNS = test system: SF-295 CNS
SF-539 CNS = test system: SF-539 CNS
UACC-257 melanoma = test system: UACC-257 melanoma
M14 melanoma = test system: M14 melanoma

Row | Structure (SMILES) | growth (NCI-H23 lung) | growth (NCI-H226 lung) | growth (NCI-H322M lung) | growth (HOP-62 NSCLC) | growth (NCI-H460 lung) | growth (HOP-92 NSCLC) | growth (NCI-H522 lung) | growth (A549/ATCC NSCLC) | growth (786-0 renal) | growth (COLO 205 colon) | growth (DU-145 prostate) | growth (K-562 leukemia) | growth (MALME-3M melanoma) | growth (MDA-MB-231 breast) | growth (RXF 393 renal) | growth (SF-268 CNS) [%] | growth (SF-295 CNS) | growth (SF-539 CNS) | growth (UACC-257 melanoma) | growth (M14 melanoma)
1 | CC1OC(n2c3ccccc3c3c4c(c5c6ccccc6[nH]c5c32)C(=O)N(CCN2CCCC2)C4=O)CC(O)C1O (stereo not given) | 41% | 43.1% | 58.2% | 35.2% | -61.3% (active) | 86.6% | 24.5% | 15.3% | 18% | 24.8% | 30.2% | 3.65% (active) | 72.3% | 74.7% | 30.7% | 37 | 26.6% | 39.4% | 84.5% | 38.6%
2 | Clc1ccc2c(c1)C(c1c[nH]c3ccccc13)(c1c[nH]c3ccccc13)CCO2 | 93.5% | 79.7% | 90.8% | 46.4% | 85.3% | 43.1% | -62.7% (active) | 24.6% | 80.8% | 51.4% | 88% | 73.1% | 106% | 55.5% | 95.6% | 71.5 | 70% | 95.4% | 38.1% | 69%
3 | CS(=O)(=O)Nc1cc(-c2ccc3ncnc(Nc4ccc5c(cnn5Cc5ccc(F)cc5)c4)c3c2)cnc1Cl | 43.8% | 66.8% | 60.7% | 43.5% | 61.5% | -17.5% (active) | 43.7% | 78.7% | 48.3% | 60.1% | 62.1% | 48.5% | -4.18% (active) | 32.9% | 9.93% (active) | 14.9 | 66.1% | 27.5% | 50% | 36.8%
4 | Cc1cccc(/C=C/c2c(C(=O)/C=C/c3ccccc3)c(C)nc3ccccc23)c1 | -57.9% (active) | -16.5% (active) | 9.28% (active) | -48.1% (active) | -71.8% (active) | -1.2% (active) | -58.7% (active) | -34.8% (active) | -55.5% (active) | -61.8% (active) | -62% (active) | 3.77% (active) | -79.3% (active) | -14.1% (active) | -83% (active) | 37.7 | -18.8% (active) | -84.9% (active) | -31.1% (active) | -12.8% (active)
5 | Cc1ccc(-c2nc(N3CCCNCC3)c3oc(-c4ccc(C)cc4)nc3n2)cc1 | 91.1% | 101% | 16.5% | 71.8% | -37.5% (active) | 60.9% | 65% | -62.3% (active) | -96.2% (active) | -71.6% (active) | 42% | -76% (active) | 106% | -78.8% (active) | 80.6% | 90.2 | 108% | 73.8% | 101% | -94.7% (active)
6 | CN1C(=O)/C(=C\c2nc([P+](c3ccccc3)(c3ccccc3)c3ccccc3)c(N3CCOCC3)o2)SC1=S | 81.6% | 106% | 91.2% | 97.9% | 97.6% | -33.6% (active) | 93.6% | 86.1% | 97.5% | 88.1% | 100% | 17.2% | -10.8% (active) | 54.8% | 98.1% | 97.3 | 103% | 63% | 61.1% | 47%
7 | CCn1c(SCC(=O)N/N=C(\C)c2ccc(Cl)cc2)nc2c1c(=O)n(C)c(=O)n2C | 102% | 99.7% | 96.9% | 91.8% | 101% | 103% | 97.7% | 104% | 101% | 107% | 108% | 98% | 100% | 104% | 106% | 98 | 101% | 96.3% | 103% | 97.4%
8 | O=C(O)CCCN1C(=O)/C(=C/c2cn(-c3ccccc3)nc2-c2ccc([N+](=O)[O-])cc2)SC1=S | 74.6% | 64.8% | 44.1% | 49.6% | 25.7% | 111% | 83.7% | 40.5% | 64.5% | 103% | 58.5% | 56.5% | 52.1% | 85.5% | 86.7% | 52.8 | 34.8% | 55.5% | 84.6% | -8.74% (active)
